Laboratory results reported in the supplement of paper PMC11732987, “Enantioselective OTUD7B fragment discovery through chemoproteomics screening and high-throughput optimisation” (Communications Chemistry, 2025).

Key:
Assay in all cases: log2 ratio of Biotin-Ahx-Ub-VS probe labelling (fragment/DMSO); higher = less target engagement (more negative = stronger competition), active = hit call of the paper (q ≤ 0.05, log2 ratio ≤ -1)
Settings in all cases: compound concentration: 200 uM; treatment time: 3 h
[1] = biological target: T1, OTUD6B (UniProt Q8N6M0)
T1 sequence (whole entry): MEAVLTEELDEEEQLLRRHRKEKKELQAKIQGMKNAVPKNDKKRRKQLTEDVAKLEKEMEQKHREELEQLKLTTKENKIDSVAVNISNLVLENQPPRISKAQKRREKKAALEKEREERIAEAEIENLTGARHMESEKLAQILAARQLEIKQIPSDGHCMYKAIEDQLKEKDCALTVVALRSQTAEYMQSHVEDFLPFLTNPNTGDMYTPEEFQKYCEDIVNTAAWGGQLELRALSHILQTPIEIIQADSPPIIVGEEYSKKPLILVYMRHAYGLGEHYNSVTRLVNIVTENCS
Summary of the method: (§1)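 Average log2 ratios of fragment over vehicle were obtained by unpaired t-test from global-median-normalised Spectronaut label-free quantities. Proteins with ≥2 unique peptides were included. HEK293T lysate (495 µg per sample) was treated in triplicate with fragment at 200 µM or vehicle for 3 h, then with Biotin-Ahx-Ub-VS at 0.5 µM final for 1 h, and labelled DUBs were NeutrAvidin-enriched and run by diaPASEF LC-MS/MS.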

[2] = biological target: T2, OTUD7B (UniProt Q6GQQ9)
T2 sequence (whole entry): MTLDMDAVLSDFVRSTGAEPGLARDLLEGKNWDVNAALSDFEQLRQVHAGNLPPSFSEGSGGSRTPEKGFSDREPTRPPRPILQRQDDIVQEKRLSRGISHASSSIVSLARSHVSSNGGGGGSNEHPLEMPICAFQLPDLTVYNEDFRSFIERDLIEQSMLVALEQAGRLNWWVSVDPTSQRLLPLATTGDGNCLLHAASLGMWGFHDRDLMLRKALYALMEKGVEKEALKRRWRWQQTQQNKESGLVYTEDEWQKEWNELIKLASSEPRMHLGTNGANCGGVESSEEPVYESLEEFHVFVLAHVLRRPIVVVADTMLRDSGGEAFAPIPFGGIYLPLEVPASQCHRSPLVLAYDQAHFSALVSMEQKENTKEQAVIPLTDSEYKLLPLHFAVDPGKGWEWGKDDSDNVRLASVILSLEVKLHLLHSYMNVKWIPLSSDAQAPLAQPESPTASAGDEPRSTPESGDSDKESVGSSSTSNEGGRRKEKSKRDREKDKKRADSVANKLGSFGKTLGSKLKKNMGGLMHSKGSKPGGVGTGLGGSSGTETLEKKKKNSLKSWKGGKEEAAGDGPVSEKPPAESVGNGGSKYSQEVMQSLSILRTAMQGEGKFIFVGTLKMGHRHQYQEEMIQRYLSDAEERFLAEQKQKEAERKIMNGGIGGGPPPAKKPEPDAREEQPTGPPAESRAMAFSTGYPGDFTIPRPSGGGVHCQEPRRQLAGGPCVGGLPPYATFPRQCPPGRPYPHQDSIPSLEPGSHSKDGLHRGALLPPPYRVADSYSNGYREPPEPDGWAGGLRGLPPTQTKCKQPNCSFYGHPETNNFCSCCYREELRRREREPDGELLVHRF
Summary of the method: as §1

[3] = biological target: PRPF8 (UniProt Q6P2Q9)
Summary of the method: as §1

[4] = biological target: T3, PSMD7 (UniProt P51665)
T3 sequence (whole entry): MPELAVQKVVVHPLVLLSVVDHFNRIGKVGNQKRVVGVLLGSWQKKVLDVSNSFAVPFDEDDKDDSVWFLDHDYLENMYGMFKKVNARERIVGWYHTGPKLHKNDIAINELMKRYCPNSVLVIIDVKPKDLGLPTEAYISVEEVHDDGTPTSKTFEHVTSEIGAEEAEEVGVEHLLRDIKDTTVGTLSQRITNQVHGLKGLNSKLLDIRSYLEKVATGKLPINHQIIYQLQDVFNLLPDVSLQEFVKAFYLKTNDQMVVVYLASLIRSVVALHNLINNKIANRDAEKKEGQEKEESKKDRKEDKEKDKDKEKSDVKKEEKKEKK
Summary of the method: as §1

[5] = biological target: UCHL1 (UniProt P09936)
Sequence of UCHL1 (P09936 whole entry, looked up): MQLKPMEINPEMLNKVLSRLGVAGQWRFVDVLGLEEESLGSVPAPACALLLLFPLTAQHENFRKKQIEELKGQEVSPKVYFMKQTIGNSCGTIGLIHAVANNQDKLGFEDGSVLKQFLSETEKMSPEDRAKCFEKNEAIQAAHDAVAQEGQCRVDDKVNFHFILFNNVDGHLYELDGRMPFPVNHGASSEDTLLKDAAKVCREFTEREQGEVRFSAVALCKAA
Summary of the method: as §1

[6] = biological target: T4, UCHL3 (UniProt P15374)
T4 sequence (whole entry): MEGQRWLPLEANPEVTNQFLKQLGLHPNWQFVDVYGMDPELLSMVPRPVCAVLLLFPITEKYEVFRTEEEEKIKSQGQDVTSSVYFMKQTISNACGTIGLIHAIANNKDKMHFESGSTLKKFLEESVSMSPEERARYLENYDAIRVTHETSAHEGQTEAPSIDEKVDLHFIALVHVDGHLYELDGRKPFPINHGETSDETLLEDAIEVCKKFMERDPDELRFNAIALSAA
Summary of the method: as §1

[7] = biological target: T5, UCHL5 (UniProt Q9Y5K5)
T5 sequence (whole entry): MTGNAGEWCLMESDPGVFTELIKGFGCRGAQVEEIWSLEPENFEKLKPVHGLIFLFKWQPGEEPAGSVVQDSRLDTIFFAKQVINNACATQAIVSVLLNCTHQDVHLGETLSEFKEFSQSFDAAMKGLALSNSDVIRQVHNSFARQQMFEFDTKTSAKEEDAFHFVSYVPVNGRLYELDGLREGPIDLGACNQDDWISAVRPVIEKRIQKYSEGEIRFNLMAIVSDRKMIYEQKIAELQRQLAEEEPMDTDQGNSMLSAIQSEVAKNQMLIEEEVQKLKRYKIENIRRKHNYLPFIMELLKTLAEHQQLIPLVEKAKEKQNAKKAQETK
Summary of the method: as §1

[8] = biological target: USP10 (UniProt Q14694)
Sequence of USP10 (Q14694 whole entry): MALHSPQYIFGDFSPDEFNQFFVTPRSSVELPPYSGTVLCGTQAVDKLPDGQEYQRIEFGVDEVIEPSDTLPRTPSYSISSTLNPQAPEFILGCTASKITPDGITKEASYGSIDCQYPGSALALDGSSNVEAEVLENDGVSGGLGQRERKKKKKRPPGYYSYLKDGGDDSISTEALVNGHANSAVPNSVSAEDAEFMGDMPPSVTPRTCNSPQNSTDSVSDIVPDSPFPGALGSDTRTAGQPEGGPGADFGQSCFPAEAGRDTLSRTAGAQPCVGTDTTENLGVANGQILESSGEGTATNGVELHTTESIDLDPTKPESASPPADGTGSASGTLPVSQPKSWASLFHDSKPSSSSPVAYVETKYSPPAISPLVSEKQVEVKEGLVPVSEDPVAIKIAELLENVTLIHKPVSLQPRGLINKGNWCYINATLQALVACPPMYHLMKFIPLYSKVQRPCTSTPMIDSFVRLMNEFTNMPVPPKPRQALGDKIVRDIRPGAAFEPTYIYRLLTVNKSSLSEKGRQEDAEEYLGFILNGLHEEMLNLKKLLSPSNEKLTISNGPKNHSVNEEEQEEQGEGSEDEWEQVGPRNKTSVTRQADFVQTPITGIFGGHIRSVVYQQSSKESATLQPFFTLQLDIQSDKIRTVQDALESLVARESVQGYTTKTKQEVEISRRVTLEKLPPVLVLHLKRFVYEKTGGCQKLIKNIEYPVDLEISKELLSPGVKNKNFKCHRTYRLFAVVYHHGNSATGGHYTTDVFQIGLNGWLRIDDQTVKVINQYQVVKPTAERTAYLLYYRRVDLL
Summary of the method: as §1

[9] = biological target: T6, USP15 (UniProt Q9Y4E8)
T6 sequence (whole entry): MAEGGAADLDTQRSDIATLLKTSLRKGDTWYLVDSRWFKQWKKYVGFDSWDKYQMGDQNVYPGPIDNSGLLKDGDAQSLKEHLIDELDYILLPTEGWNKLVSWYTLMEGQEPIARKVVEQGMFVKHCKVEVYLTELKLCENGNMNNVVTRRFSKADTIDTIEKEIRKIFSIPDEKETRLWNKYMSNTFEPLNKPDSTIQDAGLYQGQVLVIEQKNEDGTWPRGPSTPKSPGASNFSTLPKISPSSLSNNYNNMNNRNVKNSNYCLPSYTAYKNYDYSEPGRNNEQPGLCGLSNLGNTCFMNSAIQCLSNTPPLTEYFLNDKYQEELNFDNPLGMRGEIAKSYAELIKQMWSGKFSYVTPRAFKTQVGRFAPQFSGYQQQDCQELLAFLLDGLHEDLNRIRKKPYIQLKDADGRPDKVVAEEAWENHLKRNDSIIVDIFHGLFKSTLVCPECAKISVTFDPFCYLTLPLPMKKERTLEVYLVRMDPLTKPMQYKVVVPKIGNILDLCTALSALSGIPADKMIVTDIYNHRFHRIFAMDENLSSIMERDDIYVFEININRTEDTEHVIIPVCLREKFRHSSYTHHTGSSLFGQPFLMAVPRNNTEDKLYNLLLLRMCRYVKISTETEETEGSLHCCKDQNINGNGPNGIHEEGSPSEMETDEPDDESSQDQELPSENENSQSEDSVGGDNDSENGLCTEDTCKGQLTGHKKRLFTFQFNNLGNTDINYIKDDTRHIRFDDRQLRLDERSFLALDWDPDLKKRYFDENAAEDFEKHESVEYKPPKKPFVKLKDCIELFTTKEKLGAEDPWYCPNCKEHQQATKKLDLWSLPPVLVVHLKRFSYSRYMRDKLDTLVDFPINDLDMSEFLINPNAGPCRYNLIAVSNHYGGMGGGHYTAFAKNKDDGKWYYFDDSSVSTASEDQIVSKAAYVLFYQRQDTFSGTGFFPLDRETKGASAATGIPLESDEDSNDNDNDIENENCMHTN
Summary of the method: as §1

[10] = biological target: USP16 (UniProt Q9Y5T5)
Sequence of USP16 (Q9Y5T5 whole entry, looked up): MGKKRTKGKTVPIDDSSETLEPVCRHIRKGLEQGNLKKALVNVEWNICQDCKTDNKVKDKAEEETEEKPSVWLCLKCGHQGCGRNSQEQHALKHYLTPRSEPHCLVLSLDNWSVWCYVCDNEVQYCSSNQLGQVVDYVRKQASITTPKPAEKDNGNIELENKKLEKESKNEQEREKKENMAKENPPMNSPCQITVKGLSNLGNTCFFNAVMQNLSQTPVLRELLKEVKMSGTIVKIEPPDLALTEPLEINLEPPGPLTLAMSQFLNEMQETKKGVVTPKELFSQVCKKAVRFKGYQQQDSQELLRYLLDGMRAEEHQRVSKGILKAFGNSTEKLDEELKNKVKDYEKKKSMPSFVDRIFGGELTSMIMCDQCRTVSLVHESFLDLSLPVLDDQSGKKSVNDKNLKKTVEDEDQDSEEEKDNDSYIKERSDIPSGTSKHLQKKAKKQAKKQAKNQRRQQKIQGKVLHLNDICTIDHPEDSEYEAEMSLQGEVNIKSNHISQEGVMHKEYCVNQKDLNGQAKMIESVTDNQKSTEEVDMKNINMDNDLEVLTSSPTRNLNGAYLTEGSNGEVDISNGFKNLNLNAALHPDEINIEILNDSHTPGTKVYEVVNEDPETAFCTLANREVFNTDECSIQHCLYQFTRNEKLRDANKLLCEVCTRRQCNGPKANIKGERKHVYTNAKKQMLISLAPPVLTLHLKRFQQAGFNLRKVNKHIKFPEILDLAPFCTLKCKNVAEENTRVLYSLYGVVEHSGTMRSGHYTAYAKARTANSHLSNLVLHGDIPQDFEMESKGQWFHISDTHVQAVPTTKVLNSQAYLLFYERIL
Summary of the method: as §1

Measured: log2 ratio of Biotin-Ahx-Ub-VS probe labelling

Cn1cc(CN(Cc2ccc(Cl)cc2)C(=O)CCl)cn1
active: [10] -1.17
inactive: [1] -0.0472 | [2] -0.238 | [3] 0.208 | [4] 0.0391 | [5] -0.602 | [6] 0.113 | [7] -0.221 | [8] -0.0261 | [9] -0.272
